# Bioassay records from PubChem BioAssay.
# Sampled rows, rich in hits. Any-hit rate of the full collection: about 10%.
# BAZ2B inh: blocks human BAZ2B. Q9UIF8. AlphaScreen BAZ2B-H3K14Ac peptide displacement. Potency, µM (highest dose often 114 µM), usual class: inhibitors. 360,000 tested, 4.4% active. AID 504333; also: nearly all actives have a fitted effect of over 60% in size
#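 AlphaScreen luminescence quantifies BAZ2B engagement of H3K14Ac peptide; the protein and biotinylated peptide are both at 50 nM final, buffer PBS pH 7.4 with 0.01% Tween-20, all steps at room temperature.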
# HP1b binding inh: inhibitors of HP1-beta chromodomain binding to methylated histone tails; Potency, µM (series often up to 114 µM), usual class: inhibitors; 390,000 tested, 0.56% active; AID 540317; AlphaScreen HP1-beta / biotin-H3K9me3 peptide binding; P83916; also: nearly all actives have a fitted effect of over 70% in size
# Target sequence (P83916 whole entry, looked up): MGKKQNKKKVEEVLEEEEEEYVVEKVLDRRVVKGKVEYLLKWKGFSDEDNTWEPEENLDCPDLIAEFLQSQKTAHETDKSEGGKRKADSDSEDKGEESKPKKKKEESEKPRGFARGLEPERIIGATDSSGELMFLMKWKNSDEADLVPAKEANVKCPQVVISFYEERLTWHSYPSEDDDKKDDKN
#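 HP1-beta protein (50 nM final) preincubated 30 min at room temperature with biotinylated H3(1-18)K9me3 peptide (50 nM) in PBS pH 7.4, 0.01% Tween-20, then compound added for 30 min. AlphaScreen streptavidin donor/nickel chelate acceptor beads (10 ug/mL final), 30 min dark, luminescence read.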
# GLS inh: glutaminase GLS (human) inhibition; O94925; GLS enzymatic activity, qHTS titration; Potency, µM (top dose mostly 45.5 µM), most hits filed as inhibitors; 410,000 tested, 0.21% active
#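 Enzyme dispensed in phosphate buffer (45 mM, pH 8.2, 0.02% Tween-20), compounds pinned in, then 1 mM L-glutamine solution and the glutamate oxidase–HRP–Amplex Red mix added; fluorescence read immediately and again after 30 min at room temperature.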
# G9a block: inhibitors of human histone lysine methyltransferase G9a | Q96KQ7 | G9a H3K9 monomethylation, AlphaScreen, 2 h | Potency, µM (highest dose often 102 µM), actives largely listed as inhibitors | 350,000 tested, 8.8% active; also: nearly all actives have a fitted effect of over 75% in size
# Target sequence (Q96KQ7 913-1193 limits assumed): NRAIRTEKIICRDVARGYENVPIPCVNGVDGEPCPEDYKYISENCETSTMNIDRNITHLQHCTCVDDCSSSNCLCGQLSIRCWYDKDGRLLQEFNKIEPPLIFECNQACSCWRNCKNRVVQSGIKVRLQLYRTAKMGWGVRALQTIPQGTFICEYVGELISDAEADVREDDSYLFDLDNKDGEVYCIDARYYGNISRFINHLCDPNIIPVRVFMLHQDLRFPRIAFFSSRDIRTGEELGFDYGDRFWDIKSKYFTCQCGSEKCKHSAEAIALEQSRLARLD
#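 AlphaScreen detection with an anti-monomethyl H3K9 antibody quantified product after a 2 h room-temperature reaction containing 500 nM biotinylated H3K9 peptide, 20 µM SAM and 20 nM enzyme, which had been preincubated 15 min with compound.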
# JMJD2A Tudor inh: inhibitors of human JMJD2A Tudor domain; O75164; AlphaScreen JMJD2A-Tudor / H3K4me3 peptide binding; Potency, µM (series often up to 114 µM), usual class: inhibitors; 390,000 tested, 4.4% active; AID 504339; also: nearly all actives have a fitted effect of over 50% in size
# A number is an active result; i = inactive; ? = inconclusive; nt = no result given; [ ] = remark or other dose. Calls follow the shape of the dose curve; as a rule, active = well fitted curve in the direction sought with a large enough effect; inconclusive = small, poorly fitted or top-dose-only effect, or another doubt; inactive = no such curve, though single readings can be large; an effect the other way counts as inactive or inconclusive.
SMILES,BAZ2B inh,HP1b binding inh,GLS inh,G9a block,JMJD2A Tudor inh
CCN(CC)c1ccc(/C=N/NC(=O)OC(C)(C)C)cc1,?,i,i,50µM,i
COc1ccc(C=C(C#N)C(=O)c2ccccc2)cc1,nt,nt,i,nt,nt
C#CCOCCOCCOCCNc1nc(N2CCN(C(=O)CCCCCCCCCCNC(=O)[C@H](CCCCN)n3cc(CCO)nn3)CC2)nc(N2CCN(C(=O)CCCCCCCCCCNC(=O)[C@@H]([C@H](C)O)n3cc(C)nn3)CC2)n1,50µM,i,?,i[2.33 µM],79µM
CCOC(=O)N1CCN(S(=O)(=O)c2ccc(C(=O)Nc3sc4c(c3C(N)=O)CCN(CC)C4)cc2)CC1,?,i,i,50µM,i
COc1ccc(C(=O)OCC(=O)NC2CC2)cc1S(=O)(=O)N(C)Cc1ccccc1,i,i,i,50.1µM,i
O=c1[nH]c2ccc(NCc3ccccc3F)cc2[nH]1,?,i,i,18µM,?
CC1CC(=O)C2=C(C1)Nc1nc3ccccc3n1C2c1cccnc1 (stereo not given),i,i,i,nt,i
CC(O)CN(C)C (stereo not given),nt,nt,i,i[12.7 µM],nt
COc1ccc(C2=NOC(C(=O)NCc3ccccn3)C2)cc1OC (stereo not given),i,i,i,i,i
C=CCOc1ccc(C=CC(=O)c2c(O)c(OC)c(OC)c(OC)c2OC)cc1,nt,50µM,i,nt,14µM
Cc1ccc(Cl)cc1N1CCN(Cc2nc3c(c(=O)[nH]c(=O)n3C)n2CCc2ccccc2)CC1,i,i,i,i,i
CC1(C)Cc2cccc(OCC(=O)NCCOc3ccccc3)c2O1,i,i,?,i,20µM
Cc1nn(-c2ccccc2)c2nc(-c3ccco3)cc(C(=O)O)c12,?,i,7.1µM,20µM,?
N#CCCN(Cc1cccnc1)S(=O)(=O)c1ccc(S(=O)(=O)N2CCCCCC2)cc1,i,i,i,i,i
N#CCCn1cc(C(=O)CN2C(=O)C(=O)N(C3CCCC3)C2=O)c2ccccc21,i,i,i,50µM,i
COc1cccc(C2Nc3cc(Cl)c(S(N)(=O)=O)cc3S(=O)(=O)N2)c1 (stereo not given),i,i,i,i,50µM
Cc1ccc(NC(=O)CCC(=O)NNC(=O)c2ccccc2[N+](=O)[O-])c(C)c1,i,i,i,50.1µM,i
COc1ccc2oc(=O)c(C(=O)Nc3ccccc3C)cc2c1,50.1µM,i,i,i[0.501 µM],i
COC(=O)[C@H]1[C@H]2C[C@@H]3c4[nH]c5cc(OC)ccc5c4CCN3C[C@H]2C[C@@H](OC(=O)c2ccc(N)cc2)[C@@H]1OC,39.8µM,i,i,?,?
CC(C)(C)c1cccc(P(=O)(c2ccccc2)c2ccccc2)c1O,i,i,i,i,i
COC(=O)c1ccc(NC(=O)CCS(=O)(=O)c2ccc(C)cc2)cc1,i,i,i,i,i
C/C(=N\N=c1/sc2ccccc2n1C)c1ccccn1,i,i,i,i,?
COc1cc(/C=C2/C(=O)NN(c3cccc(C)c3)C2=O)ccc1OC(=O)c1ccco1,?,i,?,?,i
COc1ccc(C=O)cc1COc1ccc2c(c1)OCO2,?,i,i,i[0.501 µM],7.1µM
COc1ccc(N2CCN(C(=O)Nc3ccc(Cl)cc3)CC2)cc1,i,i,i,?,i
SMILES,BAZ2B inh,HP1b binding inh,GLS inh,G9a block,JMJD2A Tudor inh
Cc1nn(-c2ccccc2)c2c1C(c1ccc(Br)s1)C(C#N)=C(N)O2 (stereo not given),11µM,?,i,16µM,13µM
COc1cc(C(=O)NCC2(N3CCCCC3)CCCCC2)ccc1OCC(=O)N1CCOCC1,i,i,i,i,i
CC(=O)Nc1ccc(OCC(=O)N2CCC(Cc3ccccc3)CC2)cc1,i,i,i,i,i
CCOCCCNC(=O)C1CCN(Cc2ccc(OCc3ccccc3)c(OC)c2)CC1,i,i,i,50µM,?
Cc1cc(N2CCN(C)CC2)nc2ccc(NC(=S)N3CCN(c4ccccn4)CC3)cc12,?,i,i,50µM,?
CCCc1cnc2c(c1SCC(=O)NCc1ccc(C)cc1)c(=O)n(C)c(=O)n2C,i,i,i,10µM,i
Cc1ccccc1CN1CCC(n2nccc2NC(=O)CCCc2ccccc2)CC1,i,i,i,i[0.0925 µM],i
ClC(CCN1CCN(Cc2ccccc2)CC1)c1ccccc1 (stereo not given),nt,i,i,nt,50µM
O=C1COc2ccc(-c3n[nH]c(=O)c4ccccc34)cc2N1,i,i,i,i[12.7 µM],i
O=C(N/N=C\c1ccc(COc2ccc([N+](=O)[O-])cc2)o1)c1ccc(Cl)cc1,i,i,i,i,i
COc1ccc(CNc2c(C(=O)O)cnc3c2cnn3C)cc1,i,i,i,i,i
